Experimental data published in PubChem BioAssay (Tox21).
Several values for one entry are separate records, joined by “and”; a condition that tells them apart may be missing. Identical values can stand only once. Values without a mark were called inactive. A call without a number means that no potency is given here. Activity calls are given as the source filed them. Unless noted, calls come from the whole dose curve; as a rule, active = well fitted curve in the direction sought with a large enough effect in the repeat runs; inconclusive = weak or mixed curves; inactive = no such curve, though single readings can be large; an effect the other way counts as inactive or inconclusive.

Tests used:
[1] = qHTS assay to identify small molecule antagonists of the thyroid receptor (TR) signaling pathway (AID 743065); note: nearly all actives have a fitted effect of over 55% in size; note: potency is the fitted concentration of half-maximal effect
Procedure, shortened: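 GH3.TRE-Luc rat pituitary cells carrying two TR response elements driving luciferase were plated for 4 h, given compound plus 1 nM T3 (final), and incubated 23.5 h at 37 C. ONE-Glo luminescence measured reporter inhibition; CellTiter-Fluor fluorescence tracked cytotoxicity.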

[2] = tested on: thyroid hormone receptor (rat, GH3 cells); assay: qHTS assay to identify small molecule agonists of the thyroid receptor (TR) signaling pathway (AID 743066; calls by dose curve; note: potency is the fitted concentration of half-maximal effect)
[3] = biological target: Estrogen receptor (Homo sapiens) (UniProt P03372); assay: qHTS assay to identify small molecule antagonists of the estrogen receptor alpha (ER-alpha) signaling pathway (AID 743069; active = well fitted curve in the direction sought with a large enough effect in the signal ratio in the repeat runs, not every such curve was filed as active; inconclusive = weak or mixed curves, or effect the other way; inactive = no such curve, though single readings can be large or run the other way; the % refers to the signal ratio; note: potency is the fitted concentration of half-maximal effect)
Chain of Estrogen receptor (Homo sapiens) (P03372 whole entry, looked up): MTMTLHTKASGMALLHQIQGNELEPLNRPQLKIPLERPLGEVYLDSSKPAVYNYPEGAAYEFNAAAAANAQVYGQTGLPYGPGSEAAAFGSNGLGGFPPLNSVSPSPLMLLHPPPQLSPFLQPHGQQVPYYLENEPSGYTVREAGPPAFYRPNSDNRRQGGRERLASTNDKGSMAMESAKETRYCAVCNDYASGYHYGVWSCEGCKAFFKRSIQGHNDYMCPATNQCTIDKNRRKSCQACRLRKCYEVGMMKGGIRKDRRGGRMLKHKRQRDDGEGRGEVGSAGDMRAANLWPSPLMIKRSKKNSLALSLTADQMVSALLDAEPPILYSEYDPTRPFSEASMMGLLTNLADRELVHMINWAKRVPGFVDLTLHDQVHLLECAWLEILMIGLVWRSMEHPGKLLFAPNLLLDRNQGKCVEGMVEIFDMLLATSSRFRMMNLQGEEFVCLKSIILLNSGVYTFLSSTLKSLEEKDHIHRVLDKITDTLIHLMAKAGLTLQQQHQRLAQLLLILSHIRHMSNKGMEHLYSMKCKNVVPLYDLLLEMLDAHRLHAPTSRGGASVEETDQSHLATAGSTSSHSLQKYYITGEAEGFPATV
Procedure, shortened: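 Screening used a UAS-driven beta-lactamase reporter integrated into HEK293 cells expressing ER-alpha, stimulated with 17beta-estradiol alongside test compounds over 18 hr at 37C; signal came from LiveBLAzer B/G FRET fluorescence.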

[4] = qHTS assay to identify small molecule antagonists of the estrogen receptor alpha (ER-alpha) signaling pathway - cell viability counter screen (AID 743074; calls by dose curve; note: nearly all actives have a fitted effect of over 45% in size)
[5] = biological target: Estrogen receptor (Homo sapiens) (UniProt P03372); assay: qHTS assay to identify small molecule agonists of the estrogen receptor alpha (ER-alpha) signaling pathway (AID 743075; calls by dose curve; note: potency is the fitted concentration of half-maximal effect)
[6] = biological target: Estrogen receptor (Homo sapiens) (UniProt P03372); assay: qHTS assay to identify small molecule agonists of the estrogen receptor alpha (ER-alpha) signaling pathway using the BG1 cell line (AID 743079); settings: BG1Luc4E2 cells, ERE-luciferase agonist, 22 h; note: nearly all actives have a fitted effect of over 20% in size; note: potency is the fitted concentration of half-maximal effect
[7] = qHTS assay to identify small molecule antagonists of the estrogen receptor alpha (ER-alpha) signaling pathway using the BG1 cell line (AID 743080; calls by dose curve;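 note: BG1 cells stimulated with 17beta-estradiol alongside compound; nearly all actives have a fitted effect of over 25% in size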; note: potency is the fitted concentration of half-maximal effect)
Procedure, shortened: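 Endogenous full-length ER-alpha in BG1-Luc-4E2 cells drives a stably integrated 4×ERE luciferase gene; compounds were tested against 17beta-estradiol over 21.5 h, with luminescence and multiplexed viability fluorescence recorded.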

[8] = qHTS assay to identify small molecule antagonists of the estrogen receptor alpha (ER-alpha) signaling pathway using the BG1 cell line - cell viability counter screen (AID 743081);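 note: compound given together with 17beta-estradiol as the ER stimulus; nearly all actives have a fitted effect of over 45% in size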
Aromatase (Homo sapiens) = Aromatase (Homo sapiens) (UniProt P11511); assay: qHTS assay to identify aromatase inhibitors (AID 743083); note: nearly all actives have a fitted effect of over 55% in size; note: potency is the fitted concentration of half-maximal effect
Chain of Aromatase (Homo sapiens) (P11511 whole entry, looked up): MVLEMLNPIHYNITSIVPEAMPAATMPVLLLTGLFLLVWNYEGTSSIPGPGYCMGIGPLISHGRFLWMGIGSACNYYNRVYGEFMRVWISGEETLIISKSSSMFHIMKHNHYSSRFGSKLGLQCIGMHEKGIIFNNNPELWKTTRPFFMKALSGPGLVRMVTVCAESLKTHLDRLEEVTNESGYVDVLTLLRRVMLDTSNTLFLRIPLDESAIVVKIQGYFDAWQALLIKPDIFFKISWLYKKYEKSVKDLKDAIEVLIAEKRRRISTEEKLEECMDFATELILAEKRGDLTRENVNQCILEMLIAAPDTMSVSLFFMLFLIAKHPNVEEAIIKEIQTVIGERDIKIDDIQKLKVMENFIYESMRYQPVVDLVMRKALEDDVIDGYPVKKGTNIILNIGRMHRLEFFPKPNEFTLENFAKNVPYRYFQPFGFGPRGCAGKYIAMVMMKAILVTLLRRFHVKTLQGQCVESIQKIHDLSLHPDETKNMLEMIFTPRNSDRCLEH

[9] = qHTS assay to identify aromatase inhibitors - cell viability counter screen (AID 743084);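 note: cells stimulated with testosterone during compound exposure; nearly all actives have a fitted effect of over 55% in size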; note: potency is the fitted concentration of half-maximal effect

| SMILES | Potency [1] | Potency [2] | Potency [3] | Potency [4] | Potency [5] | activation ([6]; at 70.3 µM (top of the series)) | Potency [7] | Potency [8] | Potency (Aromatase (Homo sapiens)) | Potency [9] | Potency [6] | activation ([6]; at 32.5 µM (top of the series)) | activation ([6]; at 95 µM (top of the series)) [%] | activation ([6]; at 260 µM (top of the series)) [%] |
| --- | --- | --- | --- | --- | --- | --- | --- | --- | --- | --- | --- | --- | --- | --- |
| CCCN1CCC[C@@H]2Cc3[nH]ncc3C[C@H]21 | inactive | inactive | inactive | inactive | inactive | -4.44% | inactive | inactive | inactive | inactive |  |  |  |  |
| CCC(C)(C#N)N=NC(C)(C#N)CC (stereo not given) | inactive | inactive | inactive | inactive | inactive | -7.9% | inactive | inactive | inactive | inactive |  |  |  |  |
| CCC(C(N)=O)N1CCCC1=O (stereo not given) | inactive | inactive | inactive | inactive | inactive |  | inactive | inactive | inactive | inactive | 21.1 µM (active) |  |  |  |
| CS(=O)(=O)c1ccc(C(=O)C2C(=O)CCCC2=O)c(Cl)c1COCC(F)(F)F | inactive | inactive | inactive | inactive | inactive | 14.7% | inactive | inactive | inactive | inactive |  |  |  |  |
| CNC(=O)O/N=C(/CSC)C(C)(C)C | inactive | 61.1 µM (active) | inactive | inactive | inactive | -5.87% | inactive | inactive | inactive | inactive |  |  |  |  |
| C[C@H]1CCCC(=O)CCC/C=C/c2cc(O)cc(O)c2C(=O)O1 | 23.4 µM (active) and 15.9 µM (active) | inactive | 47.2 µM [inconclusive] (active) | inactive | 13.3 nM [inconclusive] (active) and 71.5 nM [inconclusive] (active) | -34.9% (active) | 22.4 µM (active) |  | 23.4 µM (active) | 18.6 µM (active) |  | -13.6% (active) |  |  |
| CCOC(=O)CCl | inactive | inactive | inactive | inactive | inactive | 26.5% | inactive | inactive | inactive | inactive |  |  |  |  |
| OP(O)c1ccccc1 | inactive | inactive | inactive | inactive | inactive |  | inactive | inactive | inactive | inactive |  |  | 6.24 |  |
| C[C@H](N)C(=O)c1ccccc1 | inactive | inactive | inactive | inactive | inactive | -5.09% | inactive | inactive | inactive | inactive |  |  | 4.39 |  |
| CCN[C@@H](C)Cc1ccccc1 | inactive | inactive | inactive | inactive | inactive |  | inactive | inactive | inactive | inactive |  |  | 0.895 |  |
| CCC1(CC)C(=O)C=CNC1=O | inactive | inactive | inactive | inactive | inactive | 10.4% | inactive | inactive | inactive | inactive |  |  |  |  |
| O=[N+]([O-])CCO | inactive | inactive | inactive | inactive | inactive |  | inactive | inactive | inactive |  |  |  | -2.33 |  |
| CN=CNc1ccc(C)cc1C | inactive | inactive | inactive | inactive | inactive | 15.7% | inactive | inactive | inactive | inactive |  |  |  |  |
| O=C(O)c1c(Cl)ccc2cc(Cl)cnc12 | inactive | inactive | inactive | inactive | inactive | 3.83% | inactive | inactive | inactive | inactive |  |  |  |  |
| c1cncc([C@@H]2CCCCN2)c1 | inactive | inactive | inactive | inactive | inactive | -1.75% | inactive | inactive | inactive | inactive |  |  |  |  |
| Cc1cccc2sc3nncn3c12 | inactive | inactive | inactive | inactive | inactive | 13.8% | inactive | inactive | inactive | inactive |  |  |  |  |
| ClC(Cl)(Cl)Cl | inactive | inactive | inactive | inactive | inactive | 2.38% and 2.1% | inactive | inactive | inactive | inactive |  |  |  |  |
| N#CN | inactive | inactive | inactive | inactive | inactive | -14.8% | inactive | inactive | inactive | inactive |  |  |  | -1.65 |
| CCCCCCCC(=O)Cl | inactive | inactive | inactive | inactive | inactive |  | inactive | inactive | inactive | inactive |  |  | -1.47 |  |
| COc1cccc([C@@]2(O)CCCC[C@@H]2CN(C)C)c1 | inactive | inactive | inactive | inactive | inactive | 7.73% | inactive | inactive | inactive |  |  |  |  |  |
| CCNP(=S)(OC)O/C(C)=C/C(=O)OC(C)C (stereo not given) | inactive | inactive | inactive | inactive | inactive | 10.8% | inactive | inactive | inactive | inactive |  |  |  |  |
| C/C(=N\NC(=O)Nc1cc(F)cc(F)c1)c1ncccc1C(=O)O | inactive | inactive | inactive | inactive | inactive | -0.0536% | inactive | inactive | inactive | inactive |  |  |  |  |
| C=C(C)[C@H]1CN[C@H](C(=O)O)[C@H]1CC(=O)O | inactive | inactive | inactive | inactive | inactive | 2.22% | inactive | inactive | inactive | inactive |  |  |  |  |
